Reference: PubChem BioAssay AID1851 (National Center for Advancing Translational Sciences (NCATS), 2009)
Screen size: about 16,000 compounds; about 2,600 (16%) were called active. Inconclusive results (about 20%) are left out. This is one part of a sample in which actives are shown more often than they occur. A number with no mark means an inactive call. Calls follow the shape of the dose curve; as a rule, active = well fitted curve in the direction sought with a large enough effect; inconclusive = small, poorly fitted or top-dose-only effect, or effect the other way; inactive = no such curve, though single readings can be large or run the other way.

biological target: Cytochrome P450 2D6 (Homo sapiens) (UniProt P10635); test: Cytochrome panel assay with activity outcomes; conditions: recombinant CYP, pro-luciferin dealkylation, luminescence, p450-cyp2d6; series mostly up to 57.1 µM; activity, negative = inhibition: at the top concentration
Sequence (P10635 whole entry, looked up): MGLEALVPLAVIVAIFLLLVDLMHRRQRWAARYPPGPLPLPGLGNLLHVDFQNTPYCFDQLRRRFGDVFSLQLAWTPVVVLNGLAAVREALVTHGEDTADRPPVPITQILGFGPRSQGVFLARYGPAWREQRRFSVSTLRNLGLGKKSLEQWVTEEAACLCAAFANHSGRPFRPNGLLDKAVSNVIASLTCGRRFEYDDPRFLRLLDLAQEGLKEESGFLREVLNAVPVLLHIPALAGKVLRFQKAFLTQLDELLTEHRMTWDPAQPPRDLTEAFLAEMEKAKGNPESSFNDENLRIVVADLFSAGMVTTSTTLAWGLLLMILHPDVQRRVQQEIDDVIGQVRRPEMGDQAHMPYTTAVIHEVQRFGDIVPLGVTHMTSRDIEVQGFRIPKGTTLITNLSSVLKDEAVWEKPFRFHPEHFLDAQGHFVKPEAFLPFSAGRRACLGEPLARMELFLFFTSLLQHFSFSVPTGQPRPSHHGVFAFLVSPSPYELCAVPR
Method: The P450 gene superfamily is involved in the metabolism and clearance of xenobiotics. This assay used various human CYP P450 isozymes to measure the dealkylation of various pro-luciferin substrates to luciferin. The luciferin is then measured by luminescence after the addition of a luciferase detection reagent. Pro-luciferin substrate concentration in the assay was equal to its KM for its CYP P450 isozyme. Inhibitors and some substrates limit the production of luciferin, and decrease measured luminescence.
NCGC Assay Protocol Summary:
1, Reagent, 2 uL, Isozyme and Pro-Luciferin
2, Library compounds, 23 nl, 40 uM to 0.24 nM dilution series
3, Controls, 23 nl, Isozyme specific inhibitor
4, Reagent, 2 uL, NADPH regeneration solution
5, Incubation time, 60 min, Isozyme specific temperature
6, Reagent, 4ul, Detection reagent
7, Incubation time, 20 min, Isozyme specific temperature
8, Detection, 1 sec, ViewLux luminescent read
The luciferase-based P450-GloTM Screening Systems were obtained from Promega (Madison, WI) for CYP 1A2 (V9770), CYP 2C9 (V9790), CYP2 C19 (V9880), CYP 2D6 (V9890), and CYP 3A4 Luciferin-PPXE (V9910) and were adapted for 1,536-well microplates and an automated protocol. The control compounds furafylline for 1A2 (F124), sulfaphenazole for CYP 2C9 (S0758), ketoconazole for CYP 2C19 (K1003), quinidine for 2D6 (Q3625), and ketoconazole for 3A4 (K1003) were purchased from Sigma Aldrich (St. Louis, MO). Recombinant P450 enzymes were obtained from baculovirus constructs expressed in insect cells (BD/Gentest).
Medium-binding white solid Kalypsys plates used. Mixtures kept on ice. 1A2: 10 nM 1A2, 100 uM Luc-ME, 100 mM KPO4; 2C9: 10 nM 2C9, 100 uM Luc-H, 25 mM KPO4; 2C19: 5 nM 2C19, 10 uM Luc-H EGE, 50 mM KPO4; 2D6: 5 nM 2D6, 30 uM Luc-ME EGE, 100 mM KPO4; 3A4: 10 nM, 25 uM Luc-PPXE. All amounts are reflected in their final concentration, working concentration is 2x.
NADPH regeneration solution: 1.3 mM NADP+, 3.3 mM glucose-6-phosphate, 3.3 mM MgCl2, 0.4 U/mL glucose-6-phosphate dehydrogenase for all isozymes, 200 mM KPO4 for 3A4. Mixture prepared at RT but kept on ice during automated run.
RT incubation in auxilliary plate hotel for 1A2, 2D6, and 3A4; 37C for 2C9 and 2C19.
Keywords: P450, CYP1A2, CYP2C19, CYP2C9, CYP2D6, CYP3A4, Luciferase, MLSMR, MLSCN, NIH Roadmap, qHTS, NCGC
% is scaled to controls: 0 for no effect and ±100 for the full control effect.

| Compound | activity, negative = inhibition | AC50 |
| --- | --- | --- |
| C[C@@]12CC[C@H](O)C[C@@H]1CC[C@@H]1[C@@H]2CC[C@@]2(C)[C@@H](C3=CC(=O)OC3)[C@H](O)C[C@]12O | 17.5% [at 11.4 µM] | – |
| O=C(Oc1ccccc1)N1CCC2(CC1)CN(Cc1ccncc1)C2 | -16.1% | – |
| NP(N)(=O)NC(=O)c1ccc(F)cc1 | – | inactive |
| COc1ccc(C2SCC(=O)Nc3c2c(C)nn3C2CCOC(C)(C)C2)cc1 (centres undefined) | 6.24% | – |
| CC(C)[N+](C)(CCC(C(N)=O)(c1ccccc1)c1ccccc1)C(C)C | – | 3.98 µM (active) |
| COc1ccc(C2NCc3ccc4c(c3-n3cccc32)OCO4)cc1OC (centres undefined) | – | 0.398 µM (active) |
| CC(=O)O[C@H]1CC[C@@]2(C)[C@@H](CC[C@H]3[C@H]2CC(=O)[C@]2(C)[C@@H]3C[C@@H](N3CC3)[C@H]2C(C)=O)C1 | -8.74% [at 11.4 µM] | – |
| COc1cc(C=C(C#N)C#N)cc(O)c1O | -10.1% | – |
| CN(C)CCC(=O)[C@@]1(O)CC[C@H]2[C@H]3CC=C4C[C@@H](O)CC[C@]4(C)[C@H]3CC[C@]21C | -9.11% [at 11.4 µM] | – |
| CCC(COC(=O)NC)NC(=O)Oc1ccccc1 (centres undefined) | -14% | – |
| C/C(=N\OC(=O)NC(C)C)c1sc(-c2ccc(Cl)cc2)nc1C | -20.1% | – |
| O=C(NC1CCCCC1)NC1CC2CCC(C1)N2Cc1nnnn1Cc1ccc2c(c1)OCO2 (centres undefined) | – | 6.31 µM (active) |
| C[C@@H](Cc1cccc(C(F)(F)F)c1)NCCCc1ccccc1 | – | 0.0126 µM (active) |
| C[C@@H](COc1ccccc1)N(CCCl)Cc1ccccc1 | – | 1.58 µM (active) |
| C#CCN(C)[C@H](C)Cc1ccccc1 | 1.61% | – |
| COc1ccc2c(c1)CN([C@H](C)[C@@H]1CC[C@@H]3[C@H]4CC[C@H]5C[C@@H](O)CC[C@@]5(C)[C@H]4CC[C@]31C)CO2 | – | 3.16 µM (active) |
| Nc1ncnc2c1ncn2[C@@H]1O[C@@H](COP(=O)(O)CP(=O)(O)OP(=O)(O)O)[C@H](O)[C@@H]1O | -5.92% | – |
| Cn1cc(C(=O)C(=O)N[C@H]2CN3CCC2CC3)c2ccccc21 | – | 0.0631 µM (active) |
| CN(C)CC/C=C1\c2ccccc2Sc2ccc(Cl)cc21 | – | 2.51 µM (active) |
| O[C@@H]1[C@H](O)[C@H]2[C@@H](O)CCN2C[C@@H]1O | 10.3% | – |
| C1C[C@@H]2CN(CCCN3CCOCC3)[C@@H](C1)O2 | -5.61% [at 11.4 µM] | – |
| C[C@]12CC[C@@H]3[C@H](CCC4=CC(=O)CC[C@]43C)[C@]1(O)CC[C@@]2(O)C(=O)CO | 16.3% [at 11.4 µM] | – |

| Compound | activity, negative = inhibition | AC50 |
| --- | --- | --- |
| O=C(O)[C@H]1[C@H](C(=O)O)[C@H]2CC[C@@H]1O2 | 2.98% | – |
| CN(C)[C@@H]1C(=O)C(C(N)=O)=C(O)[C@]2(O)C(=O)C3=C(O)c4c(O)cccc4[C@](C)(O)[C@H]3C[C@@H]12 | -6.07% [at 11.4 µM] | – |
| COc1ccc(C[C@@H](N)c2ccc(OC)cc2)cc1 | – | 0.631 µM (active) |
| NC(N)=NS(=O)(=O)c1ccc(N)cc1 | 4.32% [at 25.6 µM] | – |
| COc1c2c(cc3c1OCO3)CCN(C)C2 | – | 3.98 µM (active) |
| CCCc1cc2c(n1Cc1cccc(Cl)c1)C(C)C1CN(C(=O)c3ccccc3)C(C)(C(=O)OC)C21 (centres undefined) | – | 12.6 µM (active) |
| Cc1ccc(C2CC(=O)C(C=NCCN3CCN(C(=O)Cc4ccccc4)CC3)=C(O)C2)cc1 (centres undefined) | -16.3% | – |
| CCCC(CCC)C(=O)O | -0.976% | – |
| CN1CCc2cc3c(cc2[C@@H]1O)OCO3 | – | 7.94 µM (active) |
| CC(=O)c1ccc2c(c1)N(CCCN(C)C)c1ccccc1S2 | – | 2.51 µM (active) |
| Clc1cc(I)cc(Cl)c1NC1=NCCN1 | – | 3.98 µM (active) |
| FC(F)(F)c1nc2ccc(SSc3ccc4nc(C(F)(F)F)[nH]c4c3)cc2[nH]1 | -8.27% [at 11.4 µM] | – |
| C=C1C(O)(c2ccccc2)C2CC[N+]1(C)CC2 (centres undefined) | -29.7% | – |
| COC(=O)C[C@](O)(CCCC(C)(C)O)C(=O)O[C@@H]1C(OC)=C[C@]23CCCN2CCc2cc4c(cc2[C@H]13)OCO4 | -0.399% | – |
| CC(=Nc1c(C)n(C)n(-c2ccccc2)c1=O)c1c(O)n(Cc2ccccc2)c(=O)[nH]c1=O | -3.59% | – |
| CN1C(=O)C(=Cc2ccccc2Oc2ccc(Cl)c(F)c2)C(=O)N(C)C1=O | 16.1% | – |
| N#C/C(=C\c1ccc(O)c(O)c1)C(=O)NCCCNC(=O)/C(C#N)=C/c1ccc(O)c(O)c1 | -4.88% | – |
| CC(C)C[C@H](NP(=O)(O)O[C@@H]1O[C@@H](C)[C@@H](O)[C@@H](O)[C@H]1O)C(=O)N[C@@H](Cc1c[nH]c2ccccc12)C(=O)O | – | inactive |
| O=C(COc1ccc2ccccc2c1)N1CCN(CC2CC3C=CC2C3)CC1 (centres undefined) | – | 5.01 µM (active) |
| O=c1c2ccccc2c2ccccc2c(=O)n1-c1cc2c3ccccc3ccc2c2ccccc12 | 2.85% [at 11.4 µM] | – |
| CN1CCc2nc3ccc(F)cc3c(C(N)=O)c2C1 | -18.2% | – |
| COc1ccc(CNC(=O)/C=C\c2ccc3[nH]cc(CCN(C)C)c3c2)cc1 | -1.05% | – |
